From ChEMBL document CHEMBL4513216, “Probing the Open Global Health Chemical Diversity Library for Multistage-Active Starting Points for Next-Generation Antimalarials” (ACS Infect Dis, 2020)
Hit rate of the full screen: of about 68,000 compounds, about 2,700 (4%) showed an effect of 50% or more. Many of the other results were omitted from the sample, so strong results are more common in it than they were.

System: Plasmodium berghei
Experiment: Screen against P. berghei liver stage (PbLuc), transformed with Luciferase, at 2uM
Assay type: functional, HepG2
Conditions: tested at 2 uM

Row | Structure (SMILES) | INHIBITION [%]
1 | COCCOc1ncccc1C(=O)Nc1ccc(-n2cncn2)c(F)c1 | 69.41
2 | COc1ccc(CNC(=O)N2CCC(Cc3cnn(C)c3)C2)cc1C (centres undefined) | 20.28
3 | CN1CCOC[C@H]1c1nc(-c2ccncc2)c[nH]1 | 28.45
4 | CN(Cc1cc(F)ccc1C#N)CC(C)(CO)CO | 55.36
5 | O=C(Nc1ccccc1C(=O)NCCN1CCOCC1)c1ccco1 | -4.93
6 | Nc1cc(O)nc(CCNC(=O)CC[C@@H]2CCCN3CCCC[C@H]23)n1 | 26.81
7 | Cc1nnsc1CN1C[C@@H]2CC[C@H]1CN(Cc1ccccn1)C2 | -17.17
8 | CCn1cnnc1C1CCN(C(=O)c2cccc(C)c2C)CC1 | 1.02
9 | COc1cccc(-c2n[nH]cc2C(=O)NC(C)CC(=O)O)c1 (centres undefined) | 1.06
10 | CCn1nc(C)c2ncnc(N(C)C)c21 | -47.86
11 | CCc1ccc(CCNc2ncnc3c2CCN(C(=O)C2CC2)C3)cc1 | 55.66
12 | CCN(Cc1noc(CC(C)C)n1)C[C@]1(O)CCCN2CCCC[C@@H]21 | 6.33
13 | COc1cccc(CCn2ccnc2-c2cn(C3CCNCC3)nn2)c1 | -14.82
14 | Cc1ccc(-n2ncc3c2CCCC3N)cc1C (centres undefined) | -13.35
15 | CCN(CC1CN(CC2CCC2)CCO1)c1cccnn1 (centres undefined) | 47.61
16 | CCOc1nnc(CN2CCC(c3cc4ccccc4[nH]3)CC2)s1 | 38.33
17 | Cc1noc(CCCC(=O)NC(C)c2cccnc2)n1 (centres undefined) | -19.76
18 | Cn1ncc(N2CCOC(CCNC(=O)NC(C)(C)C)C2)cc1=O (centres undefined) | 39.32
19 | CC(=O)N[C@H]1C[C@@H](c2nc(-c3ccc4c(c3)OCO4)no2)N(C)C1 | 57.31
20 | COc1cccc(OCC2CCCN(C(=O)CCc3cc(O)no3)C2)c1 (centres undefined) | -29.65
21 | COCc1nc(C(=O)N2CCCC(n3cccn3)C2)cs1 (centres undefined) | 21.89
22 | Cc1noc(C)c1C(=O)N1CCC(c2[nH]ncc2S(C)(=O)=O)C1 (centres undefined) | 13.58
23 | CCCN1CCN(Cc2cccc(OC)c2)[C@H]2CS(=O)(=O)C[C@H]21 | 37.76
24 | Cn1c(C(F)(F)F)nn(CCNC(=O)Nc2ccccc2F)c1=O | 37.87
25 | CN(Cc1ncnn1C)c1ccnc(Cc2ccccc2)n1 | 26.49
26 | OC1(CNc2ccccc2)CCNCC1 | 51.61
27 | COCCOC1CCN(C(=O)NCc2coc3ccccc23)CC1 | 40.88

Row | Structure (SMILES) | INHIBITION [%]
28 | O=C(c1ccsc1)N1CCC2(CCN(Cc3ccccn3)C2=O)C1 (centres undefined) | 57.85
29 | O=C1CC(c2ccccc2)c2sc(C(=O)O)c(-c3ccccc3)c2N1 (centres undefined) | 4.74
30 | O=C1COc2ccc(C(=O)NS(=O)(=O)c3cc(F)ccc3F)cc2N1 | -9.66
31 | CS(=O)(=O)N1CC[C@]2(O)CCN(c3cc(C#N)ccn3)C[C@@H]2C1 | 19.44
32 | O=C(CC1=CSC2=NCCN12)N1CCCC(CCc2cccc(F)c2)C1 (centres undefined) | -33.45
33 | Cn1cnnc1CNC(=O)C1CCCN(Cc2ccccc2)C1 (centres undefined) | 6.33
34 | Cc1cc(C)n2ncc(CN3CCC(Cn4cc(CO)nn4)CC3)c2n1 | 64.9
35 | COc1ccc(N2CCC(N(C)C(C)C(=O)N(C)C)CC2)cc1 (centres undefined) | -2.89
36 | Cn1nc(C2CCN(CC(=O)NC3CC3)CC2)n(-c2ccccc2)c1=O | 60.64
37 | Cc1nccc([C@@H]2C[C@@H]3CCN(S(=O)(=O)N(C)C)C[C@H]3O2)n1 | 54.16
38 | CCS(=O)(=O)N1C[C@@H]2CN(Cc3cccs3)CCO[C@@H]2C1 | -20.67
39 | CCc1c(C)nc(N)nc1NCCSCc1[nH]cnc1C | 29.98
40 | COCc1nc(-c2ccnc(N3CCNCC3)n2)no1 | -8.07
41 | FC(F)Oc1ccc(NCc2nc(C3CC3)no2)c(OC(F)F)c1 | -35.14
42 | Cc1ccc2cc(C3(O)CCN(C(=O)CSC(C)C)CC3)ccc2n1 | 70.17
43 | CC[C@H]1CN2CC[C@H]1C[C@@H]2CNC(=O)c1ccco1 | 9.42
44 | Cc1cccc(CN2C(=O)C[C@H]3[C@@H]2CCN3Cc2ccccn2)n1 | -11.91
45 | O=C(CCNCc1cccc2c1OCCCO2)NC1CCCC1 | -42.54
46 | CN(Cc1nnc(C2CC2)n1C)C1CCN(CCc2cnn(C)c2)C1 (centres undefined) | 81.1
47 | COc1ncc(-c2ccc(O)cc2)c(OC)n1 | 24.44
48 | CC(=O)Nc1ccc(CNC2CC(=O)N(Cc3cccc(F)c3)C2)cc1 (centres undefined) | -34.5
49 | NC(=O)N1CCC2(CCN(C(=O)c3cccnc3)CC2)C1 | -14.06
50 | Cc1ccn2c(=O)cc(CSCC(=O)Nc3nnc(C(C)C)s3)nc2c1 | 4.89
51 | Cc1nc(NC(=O)CNC(=O)c2c(F)cccc2Cl)n[nH]1 | 9.5
52 | CCC(=O)NCCc1cc(N2CCN(C(C)=O)CC2)nc(C2CC2)n1 | -28.81
53 | O=C(c1ccc2c(c1)OCCCO2)N1CCCC(n2ccnc2)C1 (centres undefined) | 11.95
54 | CC(=O)Nc1nc(C(=O)N2CCCCC2Cn2cc(C)cn2)cs1 (centres undefined) | -7.73
